Source: PubChem BioAssay
mIDH1 inhibitor = human IDH1 R132H inhibition. Potency, µM (series often up to 76.6 µM), for the others: top-dose activity change, negative = inhibition, usual class: inhibitors. IDH1-R132H enzyme, NADPH consumption, diaphorase/resazurin fluorescence. O75874. 0.093% of 390,000 active; note: potency is the fitted concentration of half-maximal effect; % is set by controls: 0 for no effect and ±100 for the full control effect; nearly all actives have a fitted effect of over 65% in size
Target sequence (O75874 whole entry R132H, stated change not applied): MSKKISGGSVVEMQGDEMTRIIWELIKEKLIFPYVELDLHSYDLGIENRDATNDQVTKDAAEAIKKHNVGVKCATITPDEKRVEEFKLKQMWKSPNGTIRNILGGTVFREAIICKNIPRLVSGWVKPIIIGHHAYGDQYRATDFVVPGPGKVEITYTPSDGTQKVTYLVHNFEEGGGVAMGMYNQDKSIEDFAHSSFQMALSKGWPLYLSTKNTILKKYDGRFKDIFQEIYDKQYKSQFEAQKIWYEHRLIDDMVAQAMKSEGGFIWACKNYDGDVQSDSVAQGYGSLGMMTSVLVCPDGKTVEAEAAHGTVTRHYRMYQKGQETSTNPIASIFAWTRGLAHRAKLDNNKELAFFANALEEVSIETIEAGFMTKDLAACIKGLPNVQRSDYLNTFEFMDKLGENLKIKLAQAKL
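IDH1-R132H (0.5 ug/mL) preincubated 30 min with compound, then NADPH (0.016 mM) and alpha-KG (2 mM) added; 80 min at RT, pH 7.5. Remaining NADPH coupled via diaphorase/resazurin to fluorescence (540/590 nm); concentration-response curves normalized to no-enzyme control.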
CCT chaperon mod = cytosolic chaperonin activity modulation; purified chaperonin ATPase assay, HTRF ADP detection, 30 min; activity change, % (no concentration beside the values), hits read low; 0.3% of 360,000 active; in the data active = activity change below about -30%; note: % is set by controls: 0 for no effect and ±100 for the full control effect
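We incubate TRiC, 40 or 20 nM final, with library compounds at 76 uM and 10 uM ATP for 30 min at 37 °C. ADP formed is detected with Transcreener HTRF reagents after 30 min at room temperature.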
Mm-Cpn inhibitor = blocks the Methanococcus maripaludis chaperonin Mm-Cpn | purified Mm-Cpn ATPase, ADP Transcreener TR-FRET | Potency, µM (highest dose often 76.9 µM), for the others: at the highest dose activity, negative = inhibition, most hits filed as inhibitors | 0.031% of 330,000 active; note: potency is the fitted concentration of half-maximal effect; % is set by controls: 0 for no effect and ±100 for the full control effect; nearly all actives have a fitted effect of over 80% in size
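25 nM Mm-CPN + cpd, 10 min 37°C; + 10 uM ATP, 30 min 37°C; buffer 30 mM Tris pH 7.4, 100 mM KCl, 5 mM MgCl2, 1 mM DTT; Transcreener ADP HTRF detection 30 min RT.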
Glioma ERSR ind = induces the endoplasmic reticulum stress response in human glioma cells. Potency, µM, for the others: at the highest dose activation, hits mostly activators. 0.02% of 420,000 active. U87-MG GRP78 promoter luciferase reporter, 16 h; note: potency is the fitted concentration of half-maximal effect; series mostly up to about 76 µM; % of control where 0% means no effect; nearly all actives have a fitted effect of over 35% in size
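Stably transfected U87-MG glioma cells carrying a GRP78-based luciferase sensor; 16 h compound incubation. Luminescence end-point read 10 min after Bright-Glo addition at room temperature.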
pAkt inh = Akt phosphorylation inhibition. Neuro2A IGF-stimulated pAkt S473 HTRF, 20 min; stronger effect = lower value. activity change, % for hits at 50 µM. 0.32% of 360,000 active; in the data active = activity change below about -80%; inconclusive = mostly about -51% to -80%; note: % is set by controls: 0 for no effect and ±100 for the full control effect
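Single-point screen (50 µM final compound) in Neuro2A cells stimulated 20 min with 6 nM IGF at 37 deg C. After lysis, Ser473-phosphorylated Akt read by HTRF (ex 330 nm, em 615/665 nm) as the 665/615 ratio.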
GLS inh = glutaminase GLS (human) inhibition | O94925 | GLS enzymatic activity, qHTS titration | Potency, µM (top dose mostly 45.5 µM), inactives show at the top dose activity change, negative = inhibition, most hits filed as inhibitors | 0.21% of 410,000 active; note: potency is the fitted concentration of half-maximal effect; % is set by controls: 0 for no effect and ±100 for the full control effect
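Human kidney-isoform GLS in 45 mM KH2PO4 pH 8.2, 0.02% Tween-20, with compound, started with 1mM L-Glutamine (added stock). Glutamate oxidase/HRP/Amplex red coupled fluorescence read at start and after 30 min at RT.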
Numbers without * were called inactive; i = inactive; ? = inconclusive; . = no result given; ! = not active in a repeat; [ ] = remark or other dose. Hits are enriched below; roughly 0.85% of the tested compounds scored in any of these assays. Unless noted, calls come from the whole dose curve; as a rule, active = well fitted curve in the direction sought with a large enough effect; inconclusive = small, poorly fitted or top-dose-only effect, or another doubt; inactive = no such curve, though single readings can be large; an effect the other way counts as inactive or inconclusive.

SMILES	mIDH1 inhibitor	CCT chaperon mod	Mm-Cpn inhibitor	Glioma ERSR ind	pAkt inh	GLS inh
COc1cc(OC)c(C(=O)CCC(=O)O)cc1OC	9.2%	-31.0*	-0.7%	-7.8%	i	11.1%
CCOC(=O)C1=C(C)NC(=O)NC1c1cc(Br)c(O)c(OC)c1 (configuration not stated)	0.1%	-0.4	-0.3%	-3.4%	-119.6%*	-2.5%
CCOC(=O)N1CCN(C(=O)C(CC(C)C)NC(=O)C2CCCCC2)CC1 (configuration not stated)	2.5%	-0.7	0.9%	-2.3%	i	-10.7%
O=[N+]([O-])c1cc(Cl)ccc1N1CCN(c2ccccc2O)CC1	5.0%	0.2	-0.7%	0.0%	i	15.8µM*
COc1ccc2c(c1)OC(C)CN(CCNC(=O)c1csc(-c3cccs3)n1)C2 (configuration not stated)	.	.	.	-3.3%	.	.
CC/C(O)=N/S(=O)(=O)c1ccc(-c2c(-c3ccccc3)noc2C)cc1	.	.	.	-2.2%	.	3.8%
O=[N+]([O-])c1ccc(/C=N/N2CCN(Cc3ccccc3)CC2)cc1	2.2%	-105.1*	0.8%	4.5%	i	1.0%
COc1ccc(C(=O)N=C2SC3CS(=O)(=O)CC3N2c2ccc(N(C)C)cc2)cc1OC (configuration not stated)	1.9%	-59.5*	-0.3%	0.9%	.	9.6%
COc1ccccc1-c1noc2c1C(=O)N(Cc1cn(C3CCCC3)nn1)CC2	.	-37.5*	.	.	i	-1.7%
O=C1CCCN1CCCNC(=S)Nc1ccc(Nc2ccccc2)cc1	3.8%	-1.1	-1.4%	-0.5%	i	17.8µM*
CSC1=NC=C(C#N)C2=NC(c3c(Cl)cccc3Cl)NN12 (configuration not stated)	.	2.2	.	-9.9%	i	11.2µM*
O=C(c1ccc2snnc2c1)N1CCSCC1	8.7%	0.9	1.3%	-4.2%	-107.9%*	-6.1%
Cc1ccc(S(=O)(=O)NCC(c2cccnc2)N2CCc3ccccc32)cc1 (configuration not stated)	-4.4%	-49.3*	-0.1%	-5.9%	i	11.8%
O=C1NCCCC1C(=O)Nc1cccc(C(F)(F)F)c1 (configuration not stated)	6.3%	-0.1	-0.9%	-1.3%	-102.4%*	6.0%
COc1cc(OC)c(NC(=O)c2ccc3c(Cl)c4c(nc3c2)CCCC4)cc1Cl	-0.7%	.	.	10.0%	.	2.0%
COc1ccc(-c2cc(C)cc3c2OC(CNC(=O)/C=C/c2ccncc2)C3)nn1 (configuration not stated)	.	.	.	-2.1%	.	.
O=C(NCC1CCC2(CCN(Cc3cnn(-c4ccc(F)cc4)c3)CC2)O1)c1ccccc1 (configuration not stated)	.	.	.	0.8%	.	.
CCSc1ncnc2sc3c(c12)CCC3	5.7%	0.3	-0.1%	-6.0%	i	4.1%
Cc1nn(C)c(Cl)c1CN1CCOc2ccc(CN3CCC(Oc4cccnc4)CC3)cc2C1	.	.	.	-5.7%	.	.
COc1ccccc1N(CC(=O)NC1CCCCC1)C(=O)c1csnn1	1.3%	0.3	0.4%	-1.1%	i	-17.9%
COCC(=O)Nc1cc(C(=O)N2CCCCC2c2nccn2C)cc2nc(-c3ccccc3)n(C)c12 (configuration not stated)	.	.	.	-0.8%	.	.
Cc1ccc(N(CC(=O)NC2CCCCCC2)S(=O)(=O)c2c(C)nn(C)c2C)cc1	-0.2%	-47.3*	2.3%	-1.6%	i	-0.1%
Cc1nc(N2CCN(C)CC2)[nH]c(=O)c1Cc1cccc2ccccc12	5.5%	2.1	-1.4%	2.6%	i	0.3%
COCCn1c(N)c(NCc2ccccc2)c(=O)n(CC(=O)Nc2cc(C)ccc2C)c1=O	9.8%	0.7	0.0%	0.0%	-108.1%*	21.7%
O=C(CCCc1ccccc1)c1ccc2c(c1)OCCO2	3.6%	2.9	0.5%	-13.4%	-124.5%*	-1.2%
SMILES	mIDH1 inhibitor	CCT chaperon mod	Mm-Cpn inhibitor	Glioma ERSR ind	pAkt inh	GLS inh
COCc1c(C(=O)Nc2cccc(S(=O)(=O)N3CCCCC3)c2)oc2ccccc12	0.0%	-74.1*	-1.7%	-1.0%	i	-14.8%
CCOC(=O)N1CCN(C(=S)NC(=O)C2CCCC2)CC1	0.3%	-70.6*	-1.5%	-4.3%	i	8.3%
COc1cc(NC(=O)c2ccc3c(c2)OCO3)ccc1NC(=O)C(C)C	6.2%	1.4	0.3%	-1.2%	-115.0%*	-4.8%
CCOC(=O)c1c(NC(=S)NC)sc2c1CC(C)(C)SC2	2.6%	-4.6	-6.5%	-2.6%	i	-0.7%
COc1ccccc1C1CN(Cc2ccc(Sc3nncn3C)o2)Cc2ccccc2O1 (configuration not stated)	.	.	.	-1.0%	.	.
CC(=O)N[C@@H](C)C(=O)NCC1Cc2cc(C)cc(-c3cnccn3)c2O1 (some centres not stated)	.	.	.	-2.2%	.	.
COCC(=O)Nc1cc(C(=O)N2CC3CCCC2C3)c2c(c1)nc(-c1ccncc1)n2C (configuration not stated)	.	.	.	-1.2%	.	.
COc1cccc(CNC(=O)c2c(OC)cc(=O)n3c2CCN(C(=O)c2ccc(Cl)cc2)CC3)c1	.	.	.	-5.5%	.	.
Cc1ccc(-c2c(C(=O)N/N=C/c3c[nH]c4ccccc34)nnn2-c2nonc2N)cc1	8.4%	-73.6*	0.0%	-5.9%	.	14.5%
CC(=O)Nc1ccc(NC(=O)c2ccccc2Sc2ccc([N+](=O)[O-])cc2Cl)cc1	2.9%	-34.5*	1.0%	-4.8%	i	5.6%
CC1CCN(C(C(=O)Nc2ccc3c(c2)OCO3)c2ccccc2)CC1 (configuration not stated)	18.6%	-84.0*	0.4%	-3.1%	i	8.6%
Cc1cc(C)nc(-c2cccc3c2OC(CNC(=O)c2ccc(Cn4nc(C)cc4C)cc2)C3)n1 (configuration not stated)	.	.	.	-3.0%	.	.
